# Assay results published in article PMC8384837, “Expanding the binding specificity for RNA recognition by a PUF domain”.
# Columns and labels:
# Test in all cases: yeast three-hybrid, YBZ-1, SC-Leu-His + 0.5 mM 3-AT, 4 days
# Conditions in all cases: tags: N-Gal4 AD-HA kept; label: inside an RPR1-promoter hybrid RNA with tandem MS2 sites; ssRNA
# PUM1 PUF domain R7-KHQ = PUM1 PUF domain R7-KHQ (Homo sapiens, UniProt Q14671 828-1176, S1079K;N1080H;E1083Q)
# Outline: (§1)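 The interaction score is the log change in variant frequency from input to selection. Scores were computed in log2 with a pseudocount of 1 for absent variants, using Illumina sequencing of PCR-amplified repeat regions. The input came from four days on SC-Leu and the selection from four days on SC-Leu-His + 0.5 mM 3-AT. The cells were strain YBZ-1 (LexA–MS2 coat fusion, HIS3 reporter) co-expressing Pumilio-1 PUF domain libraries and matching RNA elements from a centromeric plasmid.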
# PUM1 PUF domain R3-WYA = PUM1 PUF domain R3-WYA (Homo sapiens, UniProt Q14671 828-1176, C935W;R936Y;Q939A)
# Outline: as §1
# PUM1 PUF domain R3-GPV = PUM1 PUF domain R3-GPV (Homo sapiens, UniProt Q14671 828-1176, C935G;R936P;Q939V)
# Outline: as §1
# PUM1 PUF domain R8-NWH = PUM1 PUF domain R8-NWH (Homo sapiens, UniProt Q14671 828-1176, Y1123W;Q1126H)
# Outline: as §1
# PUM1 PUF domain R4-TAQ = PUM1 PUF domain R4-TAQ (Homo sapiens, UniProt Q14671 828-1176, N971T;H972A)
# Outline: as §1
# PUM1 PUF domain R8-RCR = PUM1 PUF domain R8-RCR (Homo sapiens, UniProt Q14671 828-1176, N1122R;Y1123C;Q1126R)
# Outline: as §1
# PUM1 PUF domain R8-RYR = PUM1 PUF domain R8-RYR (Homo sapiens, UniProt Q14671 828-1176, N1122R;Q1126R)
# Outline: as §1
# PUM1 PUF domain R1-RMS = PUM1 PUF domain R1-RMS (Homo sapiens, UniProt Q14671 828-1176, S863R;R864M;Q867S)
# Outline: as §1
# PUM1 PUF domain R1-LKR = PUM1 PUF domain R1-LKR (Homo sapiens, UniProt Q14671 828-1176, S863L;R864K;Q867R)
# Outline: as §1
# PUM1 PUF domain R6-FWS = biological target: T1, PUM1 PUF domain R6-FWS (Homo sapiens, UniProt Q14671 828-1176, N1043F;Y1044W;Q1047S)
# T1 sequence: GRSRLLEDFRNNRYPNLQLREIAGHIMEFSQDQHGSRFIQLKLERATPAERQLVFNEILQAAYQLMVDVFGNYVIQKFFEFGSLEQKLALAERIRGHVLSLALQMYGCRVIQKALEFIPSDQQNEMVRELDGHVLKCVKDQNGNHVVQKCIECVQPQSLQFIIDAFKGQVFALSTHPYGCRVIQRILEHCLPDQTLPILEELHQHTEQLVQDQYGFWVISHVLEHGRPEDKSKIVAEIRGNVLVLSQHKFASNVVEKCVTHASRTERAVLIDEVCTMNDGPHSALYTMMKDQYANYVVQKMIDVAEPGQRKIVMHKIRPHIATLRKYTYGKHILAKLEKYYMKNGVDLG
# Outline: as §1
sequence,measurement,setting,value
GGCUAGAACUAGUGGAUCCCCCGGCGCCCGGCGGCUCGAGCCCGGGUAAGUUUAAAUAGUCUGCAUGCCGCCGGGCGCCAUGCCUGCAGGUCGACUCUAGAAAACAUG,binding signal,PUM1 PUF domain R7-KHQ,2.38 log2 enrichment (interaction score)
GGCUAGAACUAGUGGAUCCCCCGGCGCCCGGCGGCUCGAGCCCGGGUAAGUGUAAUUAGUCUGCAUGCCGCCGGGCGCCAUGCCUGCAGGUCGACUCUAGAAAACAUG,binding signal,PUM1 PUF domain R3-WYA,3.22 log2 enrichment (interaction score)
same,binding signal,PUM1 PUF domain R3-GPV,2.28 log2 enrichment (interaction score)
GGCUAGAACUAGUGGAUCCCCCGGCGCCCGGCGGCUCGAGCCCGGGUAAGUGUAAAUAGUCUGCAUGCCGCCGGGCGCCAUGCCUGCAGGUCGACUCUAGAAAACAUG,binding signal,PUM1 PUF domain R8-NWH,2.75 log2 enrichment (interaction score)
same,binding signal,PUM1 PUF domain R4-TAQ,0.74 log2 enrichment (interaction score)
same,binding signal,PUM1 PUF domain R8-RCR,1.34 log2 enrichment (interaction score)
same,binding signal,PUM1 PUF domain R3-GPV,2.08 log2 enrichment (interaction score)
same,binding signal,PUM1 PUF domain R8-RYR,6.26 log2 enrichment (interaction score)
GGCUAGAACUAGUGGAUCCCCCGGCGCCCGGCGGCUCGAGCCCGGGUAAGUGUAAAUCGUCUGCAUGCCGCCGGGCGCCAUGCCUGCAGGUCGACUCUAGAAAACAUG,binding signal,PUM1 PUF domain R1-RMS,3.18 log2 enrichment (interaction score)
same,binding signal,PUM1 PUF domain R1-LKR,3.44 log2 enrichment (interaction score)
GGCUAGAACUAGUGGAUCCCCCGGCGCCCGGCGGCUCGAGCCCGGGUAAGUGUAUAUAGUCUGCAUGCCGCCGGGCGCCAUGCCUGCAGGUCGACUCUAGAAAACAUG,binding signal,PUM1 PUF domain R4-TAQ,3.78 log2 enrichment (interaction score)
GGCUAGAACUAGUGGAUCCCCCGGCGCCCGGCGGCUCGAGCCCGGGUAAGUGAAAAUAGUCUGCAUGCCGCCGGGCGCCAUGCCUGCAGGUCGACUCUAGAAAACAUG,binding signal,PUM1 PUF domain R6-FWS,4.06 log2 enrichment (interaction score)
GGCUAGAACUAGUGGAUCCCCCGGCGCCCGGCGGCUCGAGCCCGGGUAAGCGUAAAUAGUCUGCAUGCCGCCGGGCGCCAUGCCUGCAGGUCGACUCUAGAAAACAUG,binding signal,PUM1 PUF domain R8-RCR,3.19 log2 enrichment (interaction score)
same,binding signal,PUM1 PUF domain R8-RYR,7.21 log2 enrichment (interaction score)
GGCUAGAACUAGUGGAUCCCCCGGCGCCCGGCGGCUCGAGCCCGGGUAAGUGUAAAUUGUCUGCAUGCCGCCGGGCGCCAUGCCUGCAGGUCGACUCUAGAAAACAUG,binding signal,PUM1 PUF domain R1-RMS,2.07 log2 enrichment (interaction score)
same,binding signal,PUM1 PUF domain R1-LKR,2.22 log2 enrichment (interaction score)
GGCUAGAACUAGUGGAUCCCCCGGCGCCCGGCGGCUCGAGCCCGGGUAAGUCUAAAUAGUCUGCAUGCCGCCGGGCGCCAUGCCUGCAGGUCGACUCUAGAAAACAUG,binding signal,PUM1 PUF domain R7-KHQ,4.15 log2 enrichment (interaction score)
